# Measurements taken from PubChem BioAssay (Tox21).
# Inconclusive results are not listed. Activity calls are given as the source filed them. Calls follow the shape of the full dose curve.
# Molecular target: Beta-2 adrenergic receptor (Homo sapiens) (UniProt P07550)
# Experiment: Adrenergic beta2 receptor (ADRB2) small molecule antagonists, cell-based qHTS assay (AID 1963592); also: nearly all actives have a fitted effect of over 50% in size
# Details: CHO-ADRB2 cells, isoproterenol-stimulated cAMP HTRF ratio, 0.5 h; series mostly up to 92.4 µM; activity change, negative = inhibition: at the top concentration
# From the text: U.S. Tox21 Program National Center for Advancing Translational Sciences [NCATS] Division of Preclinical Innovation [DPI] U.S. Environmental Protection Agency [EPA] National Institutes of Environmental Health Sciences [NIEHS] National Toxicology Program [NTP] U.S. Food and Drug Administration [FDA] Tox21 Assay Overview: Beta adrenergic receptors (Beta-ARs) belong to the G-protein coupled receptor (GPCR) superfamily, includes three subtypes - beta1, beta2, and beta3. Beta1-AR is the predominant receptor subtype expressed in the heart, and beta2-AR is expressed in the kidney, lung, blood vessel and in the heart, and beta3 is found in the adipocytes. Beta1 and 2 ARs couple to Gs protein and elevate cyclic adenosine mono phosphate (cAMP), which activates protein kinase A and leads to the downstream signaling responsible for the physiological actions. Beta-AR agonists or antagonists are the most prescribed therapeutic agents for heart failure and asthma, and these were one of the first target receptors for the rational drug design. Tox21 10K compound library was screened using the cAMP-Gs dynamic assay (Cisbio Bioassays, Shelton, CT) to identify agonists/antagonists of the Gs-coupled human adrenergic, beta2 receptor (ADRB2) in the CHO-ADRB2 cell line (Codex BioSolutions, Inc. Gaithersburg, MD), which stably over-expresses ADRB2. The principle of cAMP-Gs dynamic assay is based on HTRF technology, which facilitates the fluorescence resonance energy transfer (FRET) between donor Europium cryptate and acceptor d2-labeled cAMP. The cAMP generated within cells competes with the red acceptor, d2-labled cAMP, for binding to the monoclonal anti-cAMP-cryptate (Europium donor). An increase in intracellular cAMP leads to the disruption of FRET signal, and the signal is inversely proportional to the cAMP concentration. Propranolol HCl (Sigma-Aldrich, St. Louis, MO) was used as a positive control in the screening.
# Tox21 Assay Protocol Summary: CHO-ADRB2 cells were dispensed at 1,000/well in 4uL assay medium into white/solid 1536-well plates (Greiner Bio-One North America Inc., Monroe, NC) using a Multidrop Combi dispenser (ThermoFisher Scientific, Waltham, MA). The assay plates were incubated at 37C and 5% CO2 for an overnight (18-20hr). Then positive control and test compounds dissolved in DMSO were transferred to the assay plates at 23nL using a Pintool station (Wako, San Diego, CA). Following the compound and positive control transfer, 1uL agonist-stimulation mix containing 1nM Isoproterenol HCl, 100uM IBMX and 25uM Ro-20-1724 was added to each well of the assay plates using BioRAPTR Flying Reagent Dispenser (FRD, Beckman Coulter, Brea, CA). The assay plates were incubated at room temperature for 0.5hr. Then 2.5ul each d2-labled cAMP and anti-cAMP-cryptate solutions were added separately to each well of the assay plates using an FRD and the assay plates were incubated at room temperature for 1hr. The fluorescence signal was measured at two different wavelengths (665nm and 615nm) using an Envision plate reader (Perkin Elmer, Shelton, CT). Data were expressed as the ratio of 665 nm/615 nm.
# % is scaled to controls: 0 for no effect and ±100 for the full control effect; potency is read from the fitted curve at half-maximal effect.
# Sequence of Beta-2 adrenergic receptor (Homo sapiens) (P07550 whole entry, looked up): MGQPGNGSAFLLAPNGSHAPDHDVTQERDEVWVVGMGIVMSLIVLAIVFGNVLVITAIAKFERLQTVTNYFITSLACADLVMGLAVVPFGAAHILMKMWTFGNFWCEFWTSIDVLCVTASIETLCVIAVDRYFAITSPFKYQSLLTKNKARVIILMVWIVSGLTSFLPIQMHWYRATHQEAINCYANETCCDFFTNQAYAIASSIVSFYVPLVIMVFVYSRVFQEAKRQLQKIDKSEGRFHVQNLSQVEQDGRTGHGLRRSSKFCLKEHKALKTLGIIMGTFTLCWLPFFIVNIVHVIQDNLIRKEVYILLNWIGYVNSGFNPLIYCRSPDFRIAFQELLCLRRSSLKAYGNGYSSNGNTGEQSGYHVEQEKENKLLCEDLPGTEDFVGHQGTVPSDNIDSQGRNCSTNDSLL
Structure (SMILES),"activity change, negative = inhibition",Potency
O=C(O)C1CCC1,5.23% [at 42.5 µM] (inactive),–
CN(C)C(=O)Nc1ccc(Oc2ccc(Cl)cc2)cc1,-7.71% (inactive),–
Nc1ncnc2c1ncn2[C@H]1CC[C@@H](CO)O1,-8.21% (inactive),–
O=C(O)c1cc(O)c2c(c1)C(=O)c1cccc(O)c1C2=O,0.708% (inactive),–
O=C=Nc1cccc(C(F)(F)F)c1,-17% (inactive),–
CN(C)CCn1nnnc1SCC1=C(C(=O)O)N2C(=O)[C@@H](NC(=O)Cc3csc(N)n3)[C@H]2SC1,3.04% [at 42.5 µM] (inactive),–
CCCCCCC(CCCCCCCCCCC(=O)OCC(COC(C)=O)OC(C)=O)OC(C)=O (stereo not given),10.2% [at 42.5 µM] (inactive),–
CO[C@@H]1COCC[C@@H]1N[C@@H]1CC[C@@](C(=O)N2CCc3ncc(C(F)(F)F)cc3C2)(C(C)C)C1,-4.13% (inactive),–
O=C1OC(O)C(C(Cl)Cl)=C1Cl (stereo not given),0.106% (inactive),–
CCCCCN=C(N)N/N=C/c1c[nH]c2ccc(OC)cc12,–,26.6 µM (active)
FC(F)(F)C(F)(F)C(F)(F)C(F)(F)CCI,2.93% [at 42.5 µM] (inactive),–
CCS(=O)(=O)CCn1c([N+](=O)[O-])cnc1C,5.82% [at 42.5 µM] (inactive),–
CO[C@@]1(NC(=O)CSCC#N)C(=O)N2C(C(=O)O)=C(CSc3nnnn3C)CS[C@@H]21,2.09% [at 42.5 µM] (inactive),–
CSc1cnc(C)cn1,0.349% [at 240 µM] (inactive),–
CCCC(=O)C(=O)O,1.82% (inactive),–
CCCCCCc1ccc(N)cc1,-7.81% (inactive),–
CCOC(=O)C1=NOC(c2ccccc2)(c2ccccc2)C1,1.95% (inactive),–
O=C(O)C[C@H](O)C[C@H](O)/C=C/c1c(C2CC2)nc2ccccc2c1-c1ccc(F)cc1,-0.968% [at 19 µM] (inactive),–
CCCCCCCCN(C)CCCCCCCC,-3.1% (inactive),–
Cc1cccc(C)c1C,1.73% (inactive),–

Structure (SMILES),"activity change, negative = inhibition",Potency
CCOC(=O)C(C)(C)C,-5.31% (inactive),–
CC(C)c1cc(C(C)C)cc(C(C)C)c1,9.34% (inactive),–
Cc1cc(Br)ccc1NC(=O)CCl,-8.5% (inactive),–
N#CCc1ccc(Cl)cc1Cl,10.5% (inactive),–
C=C1CC[C@H]2O[C@]2(C)CC[C@@H]2[C@@H]1CC2(C)C,5.16% (inactive),–
O=C(NC(Cc1cc(=O)[nH]c2ccccc12)C(=O)O)c1ccc(Cl)cc1 (stereo not given),-2.9% [at 42.5 µM] (inactive),–
O=C(O)CCCC[P+](c1ccccc1)(c1ccccc1)c1ccccc1,5.34% [at 42.5 µM] (inactive),–
CCCOc1ccc(C(=O)OCCN(CC)CC)cc1N,2.52% [at 42.5 µM] (inactive),–
N=c1ccn2c(n1)O[C@H]1[C@H](O)[C@@H](CO)O[C@H]12,-5.87% (inactive),–
Cc1c(C)c([N+](=O)[O-])c(C(C)(C)C)c([N+](=O)[O-])c1C,3.89% (inactive),–
CC(=O)O[C@H]1C[C@@H]2CC[C@@H]3[C@H](CC[C@@]4(C)[C@H]3C[C@H]([N+]3(C)CCCCC3)[C@@H]4OC(C)=O)[C@@]2(C)C[C@@H]1N1CCCCC1,2.88% [at 42.5 µM] (inactive),–
CN1CCN(N)CC1,-11.8% [at 42.5 µM] (inactive),–
CC(C)C(=O)Nc1cccc(C(F)(F)F)c1,0.895% [at 42.5 µM] (inactive),–
CC1=NN(c2ccc(C(=O)O)cc2)C(=O)C1,2.36% (inactive),–
O=C(OOC(=O)c1ccccc1)c1ccccc1,11% [at 42.5 µM] (inactive),–
O=C(O)c1ccc[n+]([O-])c1,0.268% [at 42.5 µM] (inactive),–
CCCCCCCCCCCCCCCC[N+](C)(C)CCN(Cc1ccc(OC)cc1)c1ncccn1,-3.59% [at 42.5 µM] (inactive),–
CCCCCCCCCCCCCOP(=O)(O)O,2.63% (inactive),–
CC(C)OC(=O)C(C(=O)OC(C)C)=C1SC=CS1,6.97% [at 42.5 µM] (inactive),–
CO[Si](CCCNc1ccccc1)(OC)OC,-14.7% (inactive),–
